Results published in PubChem BioAssay (NCATS).
Inconclusive results are not listed. The source made the active and inactive calls. Unless noted, the call rests on the fitted dose curve; in most records, active means well fitted curve in the direction sought with a large enough effect; inconclusive means small, poorly fitted or top-dose-only effect, or another doubt; inactive means no such curve, though single readings can be large; an effect the other way counts as inactive or inconclusive.

Columns and labels:
[1] = P-glycoprotein substrates identified in KB-8-5-11 adenocarcinoma cell line, qHTS therapeutic library screen (AID 1346987); further: potency means the concentration at half of the fitted maximal effect; nearly all actives have a fitted effect of over 65% in size
How it was run: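 Human cervical adenocarcinoma KB-8-5-11 cells, selected in colchicine to over-express P-gp and assayed without it, were exposed for 72 h to titrated compounds. An ATP-based luminescent viability signal gave AC50.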

[2] = system: Zika virus NS2B-NS3 protease (linked construct); experiment: Confirmatory screen NINDS AMC qHTS for Zika virus inhibitors (AID 1347152); further: potency means the concentration at half of the fitted maximal effect; nearly all actives have a fitted effect of over 70% in size
How it was run: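 IC50s from 4-parameter Hill fits of percent inhibition, based on AMC fluorescence gain (340/450 nm) over 15 min with 10 microM Bz-Nle-KRR-AMC. Enzyme: 1 nM linked NS2B-NS3 in Tris-HCl pH 8.0; 15-min compound preincubation.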

[3] = Confirmatory screen GU Rhodamine qHTS for Zika virus inhibitors qHTS (AID 1347157); further: potency means the concentration at half of the fitted maximal effect; nearly all actives have a fitted effect of over 70% in size
How it was run: (§1)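 Percent inhibition came from the 15-min rise in Rhodamine110 fluorescence (1.5 microM substrate, ~15% conversion), normalized to no-inhibitor and no-enzyme wells and Hill-fitted. Unlinked protease, 25 nM, pH 8.0 Tris buffer; compounds up to 114 microM, 15-min preincubation.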

[4] = system: Zika virus NS2B-NS3 protease (unlinked complex); experiment: Primary screen GU Rhodamine qHTS for Zika virus inhibitors: Unlinked NS2B-NS3 protease assay (AID 1347159); further: potency means the concentration at half of the fitted maximal effect; nearly all actives have a fitted effect of over 60% in size
How it was run: as §1

[5] = system: Zika virus NS2B-NS3 protease (linked construct); experiment: Primary screen NINDS Rhodamine qHTS for Zika virus inhibitors (AID 1347160); further: nearly all actives have a fitted effect of over 55% in size; further: potency means the concentration at half of the fitted maximal effect
How it was run: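 Rhodamine110-peptide cleavage (1.5 µM substrate) by 25 nM linked NS2B-NS3 enzyme at pH 8.0 (Tris, Tween 20), after 15 min RT preincubation with compounds; 15-min fluorescence change normalized to controls and Hill-fitted.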

[6] = Confirmatory screen NINDS Rhodamine qHTS for Zika virus inhibitors (AID 1347161); further: potency means the concentration at half of the fitted maximal effect; nearly all actives have a fitted effect of over 60% in size
How it was run: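 qHTS dose-response: 25 nM linked protease, pH 8.0 Tris/Tween buffer, cpd titration, 15 min RT preinc, 1.5 microM Rhod110 peptide, 15 min reaction (~15% conversion), Ex480/Em540; 4-parameter Hill fit.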

[7] = system: Zika virus NS2B-NS3 protease (linked); experiment: 384 well plate NINDS AMC confirmatory qHTS for Zika virus inhibitors (AID 1347163); details: Recombinant NS2B-NS3 protease, Ac-VKTGKR-AMC fluorescence; further: potency means the concentration at half of the fitted maximal effect; nearly all actives have a fitted effect of over 50% in size
How it was run: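 Enzyme (5, 30 or 60 nM final) first met test compounds for ~15 min. The AMC-tagged peptide Ac-VKTGKR-AMC followed at 30 microM. Fluorescence was then recorded at 25 min and scaled against no-enzyme and no-inhibitor wells.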

[8] = system: Zika virus NS2B-NS3 protease (linked construct); experiment: 384 well plate NINDS Rhodamine confirmatory qHTS for Zika virus inhibitors (AID 1347164);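 further: fluorescence from protease cleavage of Ac-LKRR-rhodamine 110 substrate; potency means the concentration at half of the fitted maximal effect; nearly all actives have a fitted effect of over 65% in size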
How it was run: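 Fluorescence at 485/538 nm was measured 25 minutes after adding 10 microM Ac-LKRR-Rd substrate, in the dark at room temperature. The protease (5, 30 or 60 nM final) had been preincubated ~15 minutes with compound; aprotinin as control.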

[9] = Vero cells viability qHTS for Zika virus inhibitors (AID 1347167); further: potency means the concentration at half of the fitted maximal effect
How it was run: (§2)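 Luminescent ATP readout (CellTiter Glo) after 30 min at 37 degrees C gives viability; cells in DMEM + 4% FBS were treated 24 to 48 hours with compound, following overnight attachment.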

[10] = HepG2 cells viability qHTS for Zika virus inhibitors (AID 1347168); further: potency means the concentration at half of the fitted maximal effect
How it was run: as §2

[11] = Tertiary RLuc qRT-PCR qHTS assay for Zika virus inhibitors (AID 1347169); further: potency means the concentration at half of the fitted maximal effect; nearly all actives have a fitted effect of over 55% in size
How it was run: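 Orthogonal cell-based readout: luminescence measured 1-1.5 hrs after adding live-cell Renilla substrate to Vero cells that had been infected with ZIKV-RLuc (MOI 1-2) post-compound, incubated 48-72 hrs at 37 degrees C.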

[12] = Primary qHTS for inhibitors of nuclear receptor binding SET domain protein 2 (NSD2) in an isogenic RCH-ACV NSD2 p.E1099K mutant (9B) (AID 1645876); further: potency means the concentration at half of the fitted maximal effect; nearly all actives have a fitted effect of over 70% in size
[13] = Primary qHTS for inhibitors of nuclear receptor binding SET domain protein 2 (NSD2) in an RCH-ACV wild type WT cells (2C) (AID 1645877); further: potency means the concentration at half of the fitted maximal effect; nearly all actives have a fitted effect of over 70% in size
[14] = target: Luciferin 4-monooxygenase (Photinus pyralis) (UniProt P08659); experiment: Primary firefly luciferase (FLuc) qHTS assay for identification of artifact compounds. (AID 1845220); details: outcome: dose series up to 54.1 µM unless noted; further: nearly all actives have a fitted effect of over 60% in size
How it was run: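 Compounds sat 15 min at room temperature with 10 uM luciferin and 10 uM ATP (pH 7.6 Tris acetate). Firefly luciferase (10 nM final) was then added, and luminescence was read 5 min later. Data normalized to no-enzyme and DMSO controls were Hill-fitted.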

[15] = system: Nanoluciferase (engineered Oplophorus gracilirostris luciferase); experiment: Primary Nanoluciferase (NLuc) qHTS assay for identification of artifact compounds. (AID 1845222);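 further: 0% = DMSO and -100% = no enzyme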
How it was run: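 Luminescence from secreted NLuc (filtered, 1:55-diluted S16 cell medium) read 5 min after Nano-Glo substrate; compounds preincubated 15 min, RT. Hill fits of inhibition normalized to DMSO and no-enzyme.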

[16] = Primary redox qHTS assay for identification of artifact compounds. (AID 1845223);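 further: 0% = DMSO and 100% = reference compound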
How it was run: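 Redox-cycling detection via DTT (250 uM final) oxidation coupled to Amplex Red (25 uM)/HRP (250 mU/mL) in HBSS. 15 min preincubation plus 30 min after DTT, room temperature. Ex/Em 525/598 nm; 4-parameter Hill fit against DMSO and 10 uM DA3003.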

HEK293 = experiment: Cytotoxic Profiling of Annotated Libraries Using Quantitative High-Throughput Screening (AID 1296008); details: Five cell lines viability, CellTiter-Glo ATP luminescence, 48-72 h; max response: stronger effect = lower value; further: nearly all actives have a fitted effect of over 60% in size; further: potency means the concentration at half of the fitted maximal effect; on max response: on the % scale 0 is the no-effect control and ±100 the full control effect
How it was run: (§3)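 Cytotoxicity was measured as CellTiter-Glo ATP luminescence, read after 10 min at room temperature. Compound treatment of the cells lasted 48 or 72 hr at 37 degrees Celsius in a qHTS format.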

HaCat = experiment: as above; details: Five cell lines viability, CellTiter-Glo ATP luminescence, 48-72 h; max response: stronger effect = lower value
How it was run: as §3

NIH3T3 = experiment: as above; details: Five cell lines viability, CellTiter-Glo ATP luminescence, 48-72 h; max response: stronger effect = lower value
How it was run: as §3

C33A = experiment: Primary qHTS to identify gynecologic anti-cancer compounds using libraries of approved drugs and bioactive compounds (AID 1345084); details: Gynecologic cancer cell panel viability, ATPlite luminescence, 48 h; series mostly up to 57.5 µM; further: nearly all actives have a fitted effect of over 55% in size; further: potency means the concentration at half of the fitted maximal effect
How it was run: (§4)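 Luminescence from the ATPlite ATP-monitoring reagent indicates viable cell number; lower signal means cytotoxicity. Cells received compound 16 h after seeding and were exposed for 48 h across five concentrations.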

CAOV3 = experiment: as above; details: Gynecologic cancer cell panel viability, ATPlite luminescence, 48 h; series mostly up to 57.5 µM
How it was run: as §4

CASKI = experiment: as above; details: Gynecologic cancer cell panel viability, ATPlite luminescence, 48 h; series mostly up to 57.5 µM
How it was run: as §4

Es-2 = experiment: as above; details: Gynecologic cancer cell panel viability, ATPlite luminescence, 48 h; series mostly up to 57.5 µM
How it was run: as §4

HeLa = experiment: as above; details: Gynecologic cancer cell panel viability, ATPlite luminescence, 48 h; series mostly up to 57.5 µM
How it was run: as §4

Hek293T = experiment: as above; details: Gynecologic cancer cell panel viability, ATPlite luminescence, 48 h, control line for the selectivity index; series mostly up to 57.5 µM
How it was run: as §4

JEG-3 = experiment: as above; details: Gynecologic cancer cell panel viability, ATPlite luminescence, 48 h; series mostly up to 57.5 µM
How it was run: as §4

OV90 = experiment: as above; details: Gynecologic cancer cell panel viability, ATPlite luminescence, 48 h; series mostly up to 57.5 µM
How it was run: as §4

PA-1 = experiment: as above; details: Gynecologic cancer cell panel viability, ATPlite luminescence, 48 h; series mostly up to 57.5 µM
How it was run: as §4

Tov-21-G = experiment: as above; details: Gynecologic cancer cell panel viability, ATPlite luminescence, 48 h; series mostly up to 57.5 µM
How it was run: as §4

Tov112D = experiment: as above; details: Gynecologic cancer cell panel viability, ATPlite luminescence, 48 h; series mostly up to 57.5 µM
How it was run: as §4

[17] = qHTS to identify inhibitors of the type 1 interferon - major histocompatibility complex class I in skeletal muscle: primary screen against the NCATS Mechanism Interrogation Plate v5.0 (MIPE) Libary (AID 1347411); further: potency means the concentration at half of the fitted maximal effect; nearly all actives have a fitted effect of over 65% in size
How it was run: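 IFN-beta-driven (4 ng/ml) HLA-B-HiBit expression in CRISPR-tagged C25cl48 myoblasts; compounds 11-pt, 1:3, max 46 uM, 24 hr exposure; lytic NanoLuc complementation luminescence.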

[18] = target: Calcium and integrin-binding protein 1 (Homo sapiens) (UniProt Q99828); experiment: Primary qHTS for Identification of Calcium Integrin Binding Protein 1 (CIB1) Competitor (AID 1508620);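 further: GST tagged CIB1 binding a fluorescein labelled alphaIIb integrin peptide tracer; top concentration of the series differs between compounds; on the % scale 0 is the no-effect control and ±100 the full control effect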
Chain of Calcium and integrin-binding protein 1 (Homo sapiens) (Q99828 whole entry, looked up): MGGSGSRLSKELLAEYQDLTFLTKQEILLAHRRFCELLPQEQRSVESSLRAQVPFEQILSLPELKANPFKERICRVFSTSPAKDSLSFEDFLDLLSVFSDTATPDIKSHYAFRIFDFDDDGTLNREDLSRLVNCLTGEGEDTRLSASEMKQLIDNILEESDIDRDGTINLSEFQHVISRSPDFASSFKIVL
How it was run: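 CIB1-GST (1 uM final) and compound incubated 15 min at room temperature before adding FITC-alphaIIb peptide tracer (100 nM final). Competition for binding read by fluorescence polarization (ex 480, em 540) after another 15 min at room temperature.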

[19] = Cytotoxicity counterscreen for inhibitors of SARS-CoV-2 cell entry (AID 1645845; calls by dose curve; further: potency means the concentration at half of the fitted maximal effect; nearly all actives have a fitted effect of over 50% in size)
How it was run: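 ATP-content luminescence (ATPLite 1step, 15 min RT) read after 48 h compound exposure of Expi293F cells stably expressing human ACE2; normalized to cells-only wells and media-only wells.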

[20] = NCATS anti-infectives library activity on HEK293 viability as a counter-qHTS vs the C. elegans viability qHTS (AID 1745854);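 further: potency means the concentration at half of the fitted maximal effect; HEK293 cells exposed to compounds for 24 hr before the viability read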
How it was run: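 Compound titrations (final up to 41.7 uM) were incubated with HEK293 cells for 24 hr at 37C under 5% CO2. Viable cells were quantified with CellTiter-Glo after 10 min at ambient temperature.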

[21] = NCATS anti-infectives library activity on the primary C. elegans qHTS viability assay (AID 1745855; calls by dose curve; further: potency means the concentration at half of the fitted maximal effect)
How it was run: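 Titration-based screen in worms: eggs hatched overnight in M9, L1 larvae fed TOP10 capsules in S medium with compound, incubated 21 °C for 7 days; fluorescent objects gated by size and intensity at days 0, 3 and 7.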

[22] = target: Glutathione peroxidase 1 (Homo sapiens) (UniProt P07203); experiment: Primary qHTS Assay for Inhibitors of Recombinant Selenoprotein Glutathione Peroxidase 1 (GPX1) (AID 1845191); further: on the % scale 0 is the no-effect control and ±100 the full control effect; nearly all actives have a fitted effect of over 65% in size
Chain of Glutathione peroxidase 1 (Homo sapiens) (P07203 whole entry, looked up): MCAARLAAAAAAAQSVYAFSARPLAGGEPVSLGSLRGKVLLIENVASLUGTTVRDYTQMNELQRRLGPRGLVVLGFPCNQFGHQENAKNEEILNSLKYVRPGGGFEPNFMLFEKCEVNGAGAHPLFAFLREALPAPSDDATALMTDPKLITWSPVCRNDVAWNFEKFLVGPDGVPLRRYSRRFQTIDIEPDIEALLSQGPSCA
How it was run: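 NADPH consumption tracked by fluorescence at 340/450 nm between t=0 and t=15 min, room temperature. Final mix: 10 nM GPX1, 100 nM glutathione reductase, 1 mM GSH, 0.5 mM NADPH, 0.5 mM cumene hydroperoxide, 0.01% BSA; 30 min compound–enzyme preincubation.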

[23] = target: Phospholipid hydroperoxide glutathione peroxidase GPX4 (Homo sapiens) (UniProt P36969); experiment: Primary qHTS Assay for Inhibitors of Recombinant Selenoprotein Glutathione Peroxidase 4 (GPX4) (AID 1845192)
Chain of Phospholipid hydroperoxide glutathione peroxidase GPX4 (Homo sapiens) (P36969 whole entry, looked up): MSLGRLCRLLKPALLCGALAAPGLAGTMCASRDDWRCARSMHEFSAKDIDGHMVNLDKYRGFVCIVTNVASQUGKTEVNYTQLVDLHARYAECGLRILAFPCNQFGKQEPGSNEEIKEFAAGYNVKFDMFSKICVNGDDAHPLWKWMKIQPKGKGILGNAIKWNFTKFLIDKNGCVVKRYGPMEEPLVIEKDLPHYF
How it was run: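 NADPH consumption followed by fluorescence at 340/450 nm, t=0 and after 15 min at room temperature. Reaction started with cumene hydroperoxide (0.5 mM final) after 30 min compound–GPX4 preincubation; final 200 nM GPX4, 100 nM GR, 1 mM GSH, 0.5 mM NADPH.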

[24] = Primary fluorescence-based thiol-reactive (MSTI) qHTS assay for identification of artifact compounds. (AID 1845221)
How it was run: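 Compounds were incubated 1 h at room temperature in the dark with the MSTI probe (4 uM) in PBS pH 7.4, 2% DMSO. Signals were normalized between Acetyl-MSTI and MSTI.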

[25] = qHTS drug screen for cell cycle checkpoint inhibitors in PARPi-resistant BRCA-mutant ovarian cancer cell lines. (AID 1963452; calls by dose curve); details: PEO1/OlaR viability, CellTiter-Glo luminescence, 96 h, stronger effect = lower value
How it was run: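 PEO1, PEO4 and PEO1/OlaR ovarian cancer cells, 600 per well, exposed 96 h at 37C to a dilution series. Viability read by CellTiter-Glo luminescence, normalized to DMSO and empty wells; activity summarized as Z-AUC.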

CC(C)=CCC[C@]1(C)C=Cc2c(O)c3c(c(CC=C(C)C)c2O1)O[C@]12C(=C[C@@H]4CC1C(C)(C)O[C@@]2(C/C=C(/C)C(=O)O)C4=O)C3=O
Potency [1]: 4.11 µM (active)
Potency [2]: 9.87 µM (active)
Potency [3]: 1.56 µM (active)
Potency [4]: 2.82 µM (active)
Potency [5]: 2.82 µM (active)
Potency [6]: 2.48 µM (active)
Potency [7]: 1 µM (active)
Potency [8]: 7.08 µM (active)
Potency [9]: 8.29 µM (active)
Potency [10]: 2.94 µM (active)
Potency [11]: 2.94 µM (active)
Potency [12]: 578 nM (active)
Potency [13]: 365 nM (active)
outcome [14]: inactive
Potency [15]: inactive
Potency [16]: inactive
Potency (HEK293): 731 nM (active)
Potency (HaCat): 4.61 µM (active)
Potency (NIH3T3): 1.16 µM (active)
Potency (C33A): 5.62 µM (active)
Potency (CAOV3): 3.16 µM (active)
Potency (CASKI): 2.24 µM (active)
Potency (Es-2): 3.16 µM (active)
Potency (HeLa): 5.01 µM (active)
Potency (Hek293T): 5.62 µM (active)
Potency (JEG-3): 3.98 µM (active)
Potency (OV90): 5.01 µM (active)
Potency (PA-1): 4.47 µM (active)
Potency (Tov-21-G): 7.94 µM (active)
Potency (Tov112D): 5.01 µM (active)

CC[C@H]1/C=C\C=C/C[C@@H](C)[C@H](O)[C@@](C)(O)C(=O)[C@@H](C)[C@H](O)[C@@H](C)C(=O)[C@@H](C)[C@H](O)[C@@H](C)/C=C\C(=O)O[C@@H]2[C@H](C)[C@H](CC1)O[C@]1(CC[C@H](C)[C@H](C[C@@H](C)O)O1)[C@H]2C
Potency [5]: inactive
Potency [17]: 20.8 µM (active)
Potency [18]: inactive
Potency [19]: 20 µM (active)
Potency [12]: 742 nM (active)
Potency [13]: 332 nM (active)
Potency [20]: 15.8 µM (active)
Potency [21]: 5.78 µM (active)
Potency [22]: inactive
Potency [23]: inactive
outcome [14]: inactive
Potency [24]: inactive
Potency [15]: inactive
Potency [16]: inactive
Z-AUC [25]: 0.274 (inactive)
Z-AUC ([25]; measured here: PEO1 parental Z-AUC): -2.84
Z-AUC ([25]; measured here: PEO4 Z-AUC): -2.81
max response (HEK293): -112% (inactive)
Potency (CASKI): inactive
Potency (OV90): inactive
Potency (PA-1): inactive
Potency (Tov-21-G): inactive
